Measurements from article PMC5700166.

What was measured:
Test in all cases: protein-binding microarray (PBM); PBM: ~300 nM protein, 6 mM HEPES pH 7.8, 80 mM KCl, 0.5 mM EDTA, 0.5 mM EGTA, 6% glycerol, 35 ng/ul poly-dIdC, 1% milk, 1 h, room temperature; Ap Aiptasia and Nv Nematostella (sea anemones) / Co Capsaspora / Aq Amphimedon (sponge) / Dm Drosophila / Hu human; RHD is the Rel homology domain; high values mean tight binding
Conditions in all cases: dsDNA, one strand shown
GST-Ap-NF-kB RHD = target: T1, GST-Ap-NF-kB RHD (Exaiptasia pallida (Aiptasia), UniProt A0A913YAJ5 2-422)
T1 sequence: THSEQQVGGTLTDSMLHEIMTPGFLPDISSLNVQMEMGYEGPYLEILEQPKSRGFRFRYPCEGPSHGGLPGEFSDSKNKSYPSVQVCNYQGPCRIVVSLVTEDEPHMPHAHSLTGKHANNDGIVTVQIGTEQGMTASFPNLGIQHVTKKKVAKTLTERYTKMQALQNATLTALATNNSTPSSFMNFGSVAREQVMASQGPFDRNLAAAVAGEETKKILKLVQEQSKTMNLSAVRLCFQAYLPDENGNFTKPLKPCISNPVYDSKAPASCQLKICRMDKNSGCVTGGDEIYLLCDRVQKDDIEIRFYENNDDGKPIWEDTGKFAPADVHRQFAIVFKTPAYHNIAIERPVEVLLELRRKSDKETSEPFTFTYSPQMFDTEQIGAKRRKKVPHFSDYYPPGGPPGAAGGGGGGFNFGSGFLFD

GST-Co-NF-kB = target: T2, GST-Co-NF-kB (Capsaspora owczarzaki, UniProt F1ARL5 200-546)
T2 sequence: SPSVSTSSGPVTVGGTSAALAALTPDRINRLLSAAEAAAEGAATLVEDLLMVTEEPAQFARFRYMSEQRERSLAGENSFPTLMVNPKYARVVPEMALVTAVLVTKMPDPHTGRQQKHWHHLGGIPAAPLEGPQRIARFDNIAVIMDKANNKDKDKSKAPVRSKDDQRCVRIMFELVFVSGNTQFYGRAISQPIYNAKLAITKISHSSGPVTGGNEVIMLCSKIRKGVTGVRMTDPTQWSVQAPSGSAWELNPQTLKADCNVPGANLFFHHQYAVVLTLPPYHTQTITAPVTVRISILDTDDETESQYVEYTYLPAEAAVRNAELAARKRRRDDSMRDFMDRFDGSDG

GST-Dm-Relish = target: T3, GST-Dm-Relish (Drosophila melanogaster, UniProt Q94527 99-473)
T3 sequence: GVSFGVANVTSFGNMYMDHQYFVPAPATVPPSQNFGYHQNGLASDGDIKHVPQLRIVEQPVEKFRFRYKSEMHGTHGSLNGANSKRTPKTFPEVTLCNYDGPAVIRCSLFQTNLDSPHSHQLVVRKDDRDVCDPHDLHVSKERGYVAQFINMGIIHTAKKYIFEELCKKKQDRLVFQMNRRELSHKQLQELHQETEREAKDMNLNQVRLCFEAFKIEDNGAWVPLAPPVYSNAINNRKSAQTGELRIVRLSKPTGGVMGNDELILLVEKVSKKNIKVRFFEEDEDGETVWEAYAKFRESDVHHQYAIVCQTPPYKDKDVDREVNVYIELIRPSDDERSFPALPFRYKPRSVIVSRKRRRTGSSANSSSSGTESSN

GST-Aq-NF-kB = target: T4, GST-Aq-NF-kB (Amphimedon queenslandica, UniProt A9Y5G7 2-389)
T4 sequence: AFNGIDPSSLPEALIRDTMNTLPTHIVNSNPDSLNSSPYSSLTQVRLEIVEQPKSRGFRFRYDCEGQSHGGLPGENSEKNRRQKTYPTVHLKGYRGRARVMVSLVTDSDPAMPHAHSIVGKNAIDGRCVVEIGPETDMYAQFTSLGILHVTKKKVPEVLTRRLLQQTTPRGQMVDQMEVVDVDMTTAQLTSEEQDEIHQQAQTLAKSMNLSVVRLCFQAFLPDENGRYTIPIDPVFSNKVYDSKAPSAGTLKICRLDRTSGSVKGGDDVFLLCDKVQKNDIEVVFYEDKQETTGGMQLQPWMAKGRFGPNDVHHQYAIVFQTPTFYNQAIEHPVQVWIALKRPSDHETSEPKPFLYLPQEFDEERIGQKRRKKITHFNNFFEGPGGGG

[1] = target: T5, GST-Nv-NF-kB (Cys allele) (Nematostella vectensis, UniProt E5G601 2-411)
T5 sequence: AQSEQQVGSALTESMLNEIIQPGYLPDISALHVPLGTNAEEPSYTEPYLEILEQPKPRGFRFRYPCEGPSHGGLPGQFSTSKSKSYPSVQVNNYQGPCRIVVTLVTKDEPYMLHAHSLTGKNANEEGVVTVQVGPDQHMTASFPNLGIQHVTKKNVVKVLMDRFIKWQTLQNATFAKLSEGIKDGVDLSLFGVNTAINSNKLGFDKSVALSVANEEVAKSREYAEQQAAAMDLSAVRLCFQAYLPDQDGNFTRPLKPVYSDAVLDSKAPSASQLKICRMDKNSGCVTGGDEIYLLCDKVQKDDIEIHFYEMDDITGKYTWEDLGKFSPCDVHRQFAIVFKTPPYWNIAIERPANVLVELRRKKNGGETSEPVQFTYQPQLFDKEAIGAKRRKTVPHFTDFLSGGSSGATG

What does the source list for “CCGATTAACATCAGGGGGGGAACTGATGTTAATCGGGTCTTGATTCGCTTGACGCTGCTG”?
binding signal (GST-Ap-NF-kB RHD): 6.55 z-score; binding signal (GST-Co-NF-kB): 8.33 z-score; binding signal (GST-Dm-Relish): 5.17 z-score; binding signal (GST-Aq-NF-kB): 4.84 z-score

“CCGATTAACATCAGCGGAATTCCTGATGTTAATCGGGTCTTGATTCGCTTGACGCTGCTG” was tested. Which binding signal (GST-Ap-NF-kB RHD) did it give?
Its binding signal is 1.33 z-score.

And the binding signal (GST-Dm-Relish)?
The binding signal was 2.27 z-score.

What about the binding signal (GST-Aq-NF-kB) of the same sequence?
Its binding signal is 1.89 z-score.

How did the binding signal (GST-Ap-NF-kB RHD) turn out when “CCGATTAACATCACGGAATGCCCTGATGTTAATCGGGTCTTGATTCGCTTGACGCTGCTG” was run?
The binding signal was 1.03 z-score.

What about the binding signal (GST-Dm-Relish) of the same sequence?
The binding signal was 1.71 z-score.

And the binding signal (GST-Aq-NF-kB)?
Its binding signal is 2.6 z-score.

With “CCGATTAACATCAGGACACCCCATGATGTTAATCGGGTCTTGATTCGCTTGACGCTGCTG” as the sequence, how does the binding signal (GST-Ap-NF-kB RHD) read?
The binding signal was 1.22 z-score.

What about the binding signal (GST-Co-NF-kB) of the same sequence?
The binding signal was 1.49 z-score.

What about the binding signal (GST-Dm-Relish) of the same sequence?
The binding signal was 1.93 z-score.

And the binding signal (GST-Aq-NF-kB)?
The binding signal was 1.61 z-score.

For “CCGATTAACATCAGGCAATCCCATGATGTTAATCGGGTCTTGATTCGCTTGACGCTGCTG”, which binding signal (GST-Ap-NF-kB RHD) is on record?
The binding signal was 1 z-score.

What about the binding signal (GST-Dm-Relish) of the same sequence?
Its binding signal is 2.82 z-score.

And the binding signal (GST-Aq-NF-kB)?
Its binding signal is 1.38 z-score.

Which results are given for “CCGATTAACATCACGGGCTTTCCTGATGTTAATCGGGTCTTGATTCGCTTGACGCTGCTG”?
binding signal (GST-Ap-NF-kB RHD): 1.64 z-score; binding signal (GST-Dm-Relish): 3.81 z-score; binding signal (GST-Aq-NF-kB): 4.66 z-score

What does the source list for “CCGATTAACATCAGGAGATCCCATGATGTTAATCGGGTCTTGATTCGCTTGACGCTGCTG”?
binding signal (GST-Ap-NF-kB RHD): 1.24 z-score; binding signal (GST-Dm-Relish): 4.37 z-score; binding signal (GST-Aq-NF-kB): 2.7 z-score

Which binding signal (GST-Ap-NF-kB RHD) does the source give for “CCGATTAACATCAGGAAACACCATGATGTTAATCGGGTCTTGATTCGCTTGACGCTGCTG” here?
Its binding signal is 1 z-score.

And the binding signal (GST-Dm-Relish)?
Its binding signal is 1.77 z-score.

And the binding signal (GST-Aq-NF-kB)?
The binding signal was 1.49 z-score.

“CCGATTAACATCACGGACACCCCTGATGTTAATCGGGTCTTGATTCGCTTGACGCTGCTG” was tested. Which binding signal (GST-Ap-NF-kB RHD) did it give?
The binding signal was 1.65 z-score.

What about the binding signal (GST-Co-NF-kB) of the same sequence?
The binding signal was 1.34 z-score.

And the binding signal (GST-Dm-Relish)?
The binding signal was 1.95 z-score.

And the binding signal (GST-Aq-NF-kB)?
The binding signal was 2.16 z-score.

Which binding signal (GST-Ap-NF-kB RHD) does the source give for “CCGATTAACATCAAGGAAATACCTGATGTTAATCGGGTCTTGATTCGCTTGACGCTGCTG” here?
The binding signal was 1.2 z-score.

And the binding signal (GST-Dm-Relish)?
Its binding signal is 3.3 z-score.

And the binding signal (GST-Aq-NF-kB)?
The binding signal was 3.81 z-score.

Which results are given for “CCGATTAACATCAAGGAATGCCCTGATGTTAATCGGGTCTTGATTCGCTTGACGCTGCTG”?
binding signal (GST-Ap-NF-kB RHD): 1.68 z-score; binding signal (GST-Dm-Relish): 1.35 z-score; binding signal (GST-Aq-NF-kB): 2.68 z-score

Which binding signal (GST-Ap-NF-kB RHD) does the source give for “CCGATTAACATCAGGAAAGCCCATGATGTTAATCGGGTCTTGATTCGCTTGACGCTGCTG” here?
Its binding signal is 1.24 z-score.

And the binding signal (GST-Dm-Relish)?
Its binding signal is 4.29 z-score.

What about the binding signal (GST-Aq-NF-kB) of the same sequence?
Its binding signal is 3.12 z-score.

For “CCGATTAACATCACGGGATTGCCTGATGTTAATCGGGTCTTGATTCGCTTGACGCTGCTG”, which binding signal (GST-Ap-NF-kB RHD) is on record?
Its binding signal is 1.39 z-score.

What about the binding signal (GST-Dm-Relish) of the same sequence?
Its binding signal is 2.08 z-score.

And the binding signal (GST-Aq-NF-kB)?
Its binding signal is 2.41 z-score.

For “CCGATTAACATCAGGAATCCCAATGATGTTAATCGGGTCTTGATTCGCTTGACGCTGCTG”, which binding signal (GST-Ap-NF-kB RHD) is on record?
The binding signal was 1.71 z-score.

What about the binding signal (GST-Dm-Relish) of the same sequence?
The binding signal was 7.14 z-score.

What about the binding signal (GST-Aq-NF-kB) of the same sequence?
Its binding signal is 1.48 z-score.

What does the source list for “CCGATTAACATCATTATGGGAAATGATGTTAATCGGGTCTTGATTCGCTTGACGCTGCTG”?
binding signal [1]: 2.63 z-score; binding signal (GST-Co-NF-kB): 2.21 z-score; binding signal (GST-Aq-NF-kB): 1.44 z-score

What does the source list for “CCGATTAACATCACCCATGGGAATGATGTTAATCGGGTCTTGATTCGCTTGACGCTGCTG”?
binding signal [1]: 1.13 z-score; binding signal (GST-Co-NF-kB): 2.05 z-score; binding signal (GST-Dm-Relish): 1.03 z-score; binding signal (GST-Aq-NF-kB): 2.51 z-score

“CCGATTAACATCAGGGATCGCCCTGATGTTAATCGGGTCTTGATTCGCTTGACGCTGCTG” was tested. Which binding signal [1] did it give?
The binding signal was 1.19 z-score.

What about the binding signal (GST-Dm-Relish) of the same sequence?
Its binding signal is 3.26 z-score.

And the binding signal (GST-Aq-NF-kB)?
The binding signal was 4.24 z-score.

With “CCGATTAACATCACAAATGGGAATGATGTTAATCGGGTCTTGATTCGCTTGACGCTGCTG” as the sequence, how does the binding signal [1] read?
The binding signal was 1.95 z-score.

What about the binding signal (GST-Co-NF-kB) of the same sequence?
The binding signal was 1.92 z-score.

And the binding signal (GST-Dm-Relish)?
Its binding signal is 1.56 z-score.

What about the binding signal (GST-Aq-NF-kB) of the same sequence?
Its binding signal is 2.36 z-score.

Which results are given for “CCGATTAACATCAATTCCCATGATGATGTTAATCGGGTCTTGATTCGCTTGACGCTGCTG”?
binding signal [1]: 2.46 z-score; binding signal (GST-Co-NF-kB): 1.75 z-score; binding signal (GST-Aq-NF-kB): 1.67 z-score

For “CCGATTAACATCAACTTTGGGAATGATGTTAATCGGGTCTTGATTCGCTTGACGCTGCTG”, which binding signal [1] is on record?
The binding signal was 1.04 z-score.

And the binding signal (GST-Co-NF-kB)?
Its binding signal is 1.7 z-score.

And the binding signal (GST-Aq-NF-kB)?
The binding signal was 1.56 z-score.

Which results are given for “CCGATTAACATCAACTATCCCGCTGATGTTAATCGGGTCTTGATTCGCTTGACGCTGCTG”?
binding signal (GST-Co-NF-kB): 1.37 z-score; binding signal (GST-Aq-NF-kB): 1.07 z-score

Which results are given for “CCGATTAACATCAGGTAATTTACTGATGTTAATCGGGTCTTGATTCGCTTGACGCTGCTG”?
binding signal [1]: 1.68 z-score; binding signal (GST-Co-NF-kB): 1.89 z-score; binding signal (GST-Dm-Relish): 5.32 z-score; binding signal (GST-Aq-NF-kB): 2.13 z-score

What does the source list for “CCGATTAACATCACGGAAATTTATGATGTTAATCGGGTCTTGATTCGCTTGACGCTGCTG”?
binding signal (GST-Co-NF-kB): 1.07 z-score; binding signal (GST-Dm-Relish): 1.11 z-score; binding signal (GST-Aq-NF-kB): 1.74 z-score
